Structures are written as SMILES. Compounds without any hit were thinned out: in the full panel of roughly 83,000, 20% have a hit.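 Compound tested at a single concentration for 48 hours in 96-well plates; a percent growth value below 10 was scored as active.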 Values without a mark were called inactive. The source made the active and inactive calls.

The test system of one assay is ACHN renal. As to the kind of experiment: NCI-60 one-dose screen, 48 h (100 = growth as untreated, 0 = no growth, -100 = all killed). As to conditions: 10 µM unless noted.
Turning to `O=C(O)C(O)C(O)C(=O)O.[NH-]C1CCCCC1[NH-].[Pt+2]` (configuration not stated), the growth was 101%. In the case of `Cc1ccc(Nc2c(C(N)=O)cnc3ccc(-c4csc(N)n4)cc23)cc1`, the growth is 84.7%. Take `Cl/C(=N\Nc1ccccc1)c1ccccc1`: the growth is 92.5%.

In the case of `COc1cc(-c2c3sc(=O)[nH]c3nc3c2c(=O)[nH]n3C(C)C)cc2c1OCO2`, the growth was 95.8%.

On to `CC(C)(C)n1cc(-c2ccnc(NCCNS(=O)(=O)c3ccccc3)c2)c(-c2cccc(O)c2)n1`, for which the growth was 67.1%. With `COC(=O)C12C3C(=O)N(c4ccc(OC)cc4)C(=O)C3C(c3cn(-c4ccccc4)nc3C)N1[C@H](c1cn(-c3ccccc3)nc1C)[C@@H]1C(=O)N(c3ccc(OC)cc3)C(=O)[C@@H]12` (some centres not stated), the growth is 101%. In the case of `CC/C(Cc1ccccc1)=C(/c1ccc(O)cc1)c1ccc(OCCN2CCCC2)cc1`, the growth was -68.5% (active). For `O=C(NC(Cc1ccccc1)C(=O)CCl)OCc1ccccc1` (configuration not stated), the growth is 72%. On to `COc1cccc(/C=C2/C(=O)N(Cc3ccco3)SC2=S)c1OC`, for which the growth is 102%. Consider `CCOC(=O)C(C#N)C1CCCCC1` (configuration not stated), for which the growth is 99.4%. Consider `CC(C)[C@H]1COC(=O)N1[C@@H]1C(=O)N([C@@H](CCC(=O)N2CCN(C3CCCC3)CC2)C(=O)N[C@@H]2CCCc3ccccc32)[C@@H]1/C=C/c1cccc(Br)c1`, for which the growth was 48.9%. For the compound `Nc1ccc(N2CCOCC2)cc1`, the growth is 86.8%. As to `COc1cccc(/C=C\C(=O)c2ccccc2)c1`, the growth is 75%. On to `NS(=O)(=O)c1ccc(-n2ncc3c(=O)[nH]c(CN4CCN(c5cc6c(cc5F)c(=O)c(C(=O)O)cn6C5CC5)CC4)nc32)cc1`, for which the growth was 94%.

On to `CN1CCCCC1CCN1c2ccccc2Sc2ccc(Br)cc21` (configuration not stated), for which the growth is 58.7%.

Take `Cc1ccc(C2CC3c4ccccc4C2C2CCCCN32)cc1` (configuration not stated): the growth is 97.8%. As for `CCOC(=O)CC(C)=N`, the growth is 109%. Still for that read-out and setting: the same measure for `N=S(=O)(NC(=O)c1ccc(Cl)cc1Cl)c1ccc(Br)s1` (configuration not stated): 95.6%; for `CCCCCCCCCCCCS(=O)CC(C)O` (configuration not stated): 105%. `CC1(C)CC(C(=O)OCCCCCCCCCCC[P+](c2ccccc2)(c2ccccc2)c2ccccc2)C(C)(C)N1O` (configuration not stated): the growth is 109%. On to `COc1ccc(/C(=C/c2ccc3ccccc3c2)c2nn[nH]n2)cc1OC`, for which the growth is 54.4%. Same read-out and setting: the same measure for `Cc1cccc(NC(=O)c2sc3nc4c(cc3c2N)C(=O)CCC4)c1`: 51.9%; for `O=[N+]([O-])c1cccc(C2CC(c3ccccc3)=Nc3ccccc3S2)c1` (configuration not stated): 90.9%; for `CCOC(=O)/C=C/c1ccc(C(=O)OCC)[nH]1`: 64.9%. Turning to `CS(CCCCN=C=S)=NC(=O)c1c(F)c(F)c(F)c(F)c1F` (configuration not stated), the growth was 52.4%. Same read-out and setting: the value for `Cc1cc(Nc2nc(N3CCN(C)CC3)nc3ccccc23)n[nH]1` was 41.3%; that for `Cc1csc2ccc(Cl)cc12` was 95.5%; that for `O=C1Nc2ccccc2/C1=C/C(=N/c1nnc(-c2ccc(Cl)cc2)s1)c1ccccc1` was -71.4% (active). The same measure, in the same setting: the same measure for `CC(=O)OCC1OC(OC2=C(CC=C(Cl)Cl)C(=O)c3ccccc3C2=O)C(OC(C)=O)C(OC(C)=O)C1OC(C)=O` (configuration not stated): 59.9%; for `O=C(/C=C/c1ccc(B(O)O)cc1)/C=C/c1ccc(B(O)O)cc1`: 86.8%; for `Cc1cc2cc3cc(C)c(N(C)C)cc3[n+](C)c2cc1N(C)C`: 43.8%.

The subject of the next assay is CAKI-1 renal. The assay is described as above. To be noted: 10 µM unless noted.
Consider `Cl/C(=N\Nc1ccccc1)c1ccccc1`, for which the growth is 67.3%. Turning to `COc1cc(-c2c3sc(=O)[nH]c3nc3c2c(=O)[nH]n3C(C)C)cc2c1OCO2`, the growth was 88.8%.

On to `CC(C)(C)n1cc(-c2ccnc(NCCNS(=O)(=O)c3ccccc3)c2)c(-c2cccc(O)c2)n1`, for which the growth was 63.8%. As for `COC(=O)C12C3C(=O)N(c4ccc(OC)cc4)C(=O)C3C(c3cn(-c4ccccc4)nc3C)N1[C@H](c1cn(-c3ccccc3)nc1C)[C@@H]1C(=O)N(c3ccc(OC)cc3)C(=O)[C@@H]12` (some centres not stated), the growth is 91.7%.

Regarding `CC/C(Cc1ccccc1)=C(/c1ccc(O)cc1)c1ccc(OCCN2CCCC2)cc1`, the growth is -72.4% (active). `O=C(NC(Cc1ccccc1)C(=O)CCl)OCc1ccccc1` (configuration not stated): the growth is 48.2%.

As for `CCCCCC(=O)N(CCCC)CCCC`, the growth was 92%.

For `COc1ccc(-c2cc(/C=C3\C(=O)Nc4ccc(Cl)cc43)[nH]n2)cc1`, the growth was 65.8%. Consider `CCOC(=O)C(C#N)C1CCCCC1` (configuration not stated), for which the growth was 75.5%. As for `CC(C)[C@H]1COC(=O)N1[C@@H]1C(=O)N([C@@H](CCC(=O)N2CCN(C3CCCC3)CC2)C(=O)N[C@@H]2CCCc3ccccc32)[C@@H]1/C=C/c1cccc(Br)c1`, the growth was 62.5%.

Regarding `COc1cccc(/C=C\C(=O)c2ccccc2)c1`, the growth was 66.6%.

With `NS(=O)(=O)c1ccc(-n2ncc3c(=O)[nH]c(CN4CCN(c5cc6c(cc5F)c(=O)c(C(=O)O)cn6C5CC5)CC4)nc32)cc1`, the growth was 89.2%. For `COc1cc(C2CC(=O)Nc3c2c(C)nn3-c2nc3ccccc3[nH]2)cc(OC)c1OC` (configuration not stated), the growth is 114%. Same read-out and setting: the value for `CN1CCCCC1CCN1c2ccccc2Sc2ccc(Br)cc21` (configuration not stated) was 55.6%; that for `Cc1ccc(C2CC3c4ccccc4C2C2CCCCN32)cc1` (configuration not stated) was 95%; that for `CCOC(=O)CC(C)=N` was 111%. Consider `COc1ccc(CN(c2ccc(C)cc2)C2OC(=O)c3ccccc32)cc1OC` (configuration not stated), for which the growth is 99.1%. Take `c1c2c(cc3c1OCO3)Cc1cc3c(cc1Cc1cc4c(cc1C2)OCO4)OCO3`: the growth is 89.9%. With `CCCCCCCCCCCCS(=O)CC(C)O` (configuration not stated), the growth is 110%. For `CC1(C)CC(C(=O)OCCCCCCCCCCC[P+](c2ccccc2)(c2ccccc2)c2ccccc2)C(C)(C)N1O` (configuration not stated), the growth was -57.9% (active). On the same count and under the same terms, the value for `COc1ccc(/C(=C/c2ccc3ccccc3c2)c2nn[nH]n2)cc1OC` was 23.3%. Regarding `O=[N+]([O-])c1cccc(C2CC(c3ccccc3)=Nc3ccccc3S2)c1` (configuration not stated), the growth was 91.6%. As for `CCOC(=O)/C=C/c1ccc(C(=O)OCC)[nH]1`, the growth is 35.5%. The same measure, in the same setting: the value for `CS(CCCCN=C=S)=NC(=O)c1c(F)c(F)c(F)c(F)c1F` (configuration not stated) was 71.3%; that for `COC1C/C(=N\O)C2OC(c3ccccc3)OCC2O1` (configuration not stated) was 97.9%.

Take `Cc1cc(Nc2nc(N3CCN(C)CC3)nc3ccccc23)n[nH]1`: the growth was 13.4%.

On to `O=C1Nc2ccccc2/C1=C/C(=N/c1nnc(-c2ccccc2)s1)c1ccccc1`, for which the growth is -10.2% (active). Take `COc1ccc(N(Cc2cc(OC)c(OC)c(OC)c2)C2OC(=O)c3ccccc32)cc1` (configuration not stated): the growth is 45.7%.

Consider `Cc1csc2ccc(Cl)cc12`, for which the growth is 96.9%. For the compound `O=C1Nc2ccccc2/C1=C/C(=N/c1nnc(-c2ccc(Cl)cc2)s1)c1ccccc1`, the growth was 15%. In the case of `Cc1cc2cc3cc(C)c(N(C)C)cc3[n+](C)c2cc1N(C)C`, the growth is 47.2%.

Source of the values: PubChem BioAssay (NCI).
